Compound activity from PubChem.
This is one part of a sample in which hits are shown more often than they occur.
Vaccinia mCherry: vaccinia inhibition (mCherry reporter); Vaccinia virus mCherry reporter infection, fluorescence; Potency, µM (doses to about 36.5 µM), without a hit: at the top dose activity change, negative = inhibition, usual class: inhibitors; actives 0.63% (n = 310,000); AID 720579; calls by dose curve; tested in A549 cells; further: potency means the concentration at half of the fitted maximal effect; on the % scale 0 is the no-effect control and ±100 the full control effect; nearly all actives have a fitted effect of over 35% in size
VACV Venus inh: vaccinia inhibition (Venus reporter); Vaccinia virus Venus reporter expression, fluorescence; Potency, µM (titrated, usually from 36.5 µM), for inactives: at the top dose activity change, negative = inhibition, actives largely listed as inhibitors; actives 0.46% (n = 330,000); calls by dose curve; tested in A549 cells; further: potency means the concentration at half of the fitted maximal effect; on the % scale 0 is the no-effect control and ±100 the full control effect; nearly all actives have a fitted effect of over 30% in size
CHX counter: counter-screen for Shiga toxin inhibitors: cycloheximide protein synthesis inhibition; max response, %; actives 12% (n = 300,000); cell reporter, cycloheximide protein synthesis inhibition counterscreen; in the data active means max response mostly above about 13%, no sharp cut-off; inactive means mostly below about 14%; further: read at 38.3 µM for the half of the compounds with a filed dose; 0% is about no effect
Shiga inhibitor: inhibitors of Shiga toxin in Vero cells | Vero cells, Shiga toxin protein synthesis inhibition reporter | inhibition, % at 38.7 µM | actives 9.2% (n = 290,000) | AID 2315; in the data active means inhibition mostly above about 28%, no sharp cut-off; inactive means mostly below about 43%; further: 0% is about no effect
LASV entry inh: blocks Lassa virus binding to or entry into cells; AID 540256; Lassa virus pseudotype entry inhibition, cell reporter; Potency, µM (top dose mostly 37.9 µM), for inactives: at the top dose activity change, negative = inhibition, most hits filed as inhibitors; actives 1.2% (n = 300,000); calls by dose curve; tested in HEK293 cells; further: potency means the concentration at half of the fitted maximal effect; on the % scale 0 is the no-effect control and ±100 the full control effect; nearly all actives have a fitted effect of over 50% in size
Marburg entry inh: inhibitors of Marburg virus binding or cell entry. Marburg virus pseudotyped entry inhibition, cell reporter. AID 540276. actives 1.8% (n = 300,000). Potency, µM (highest dose often 37.8 µM), inactives show at the top dose activity change, negative = inhibition, most hits filed as inhibitors; calls by dose curve; tested in HEK293 cells; further: potency means the concentration at half of the fitted maximal effect; on the % scale 0 is the no-effect control and ±100 the full control effect
The depositor's hits bear a star; i = inactive; ? = inconclusive; · = no result shown; + = active, no number; [ ] = dose if it differs, or a comment.

SMILES | Vaccinia mCherry | VACV Venus inh | CHX counter | Shiga inhibitor | LASV entry inh | Marburg entry inh
COc1cccc(OC)c1OCc1cc(C2C3CCCC=C3C(C#N)=C(N)C2(C#N)C#N)c(C)cc1C (stereo not drawn) | -28% | -21% | 5 | -3 | 20µM* | ?
O=C(/C=C/c1ccccc1Cl)NCc1ccccc1 | · | · | 29* | 51* | -21% | 6%
COC(=O)COc1ccc2c(c1)O/C(=C\c1ccco1)C2=O | -11% | 8% | 29* | 38* | 8% | 16%
COc1ccc(/C=C(/NC(=O)c2ccco2)C(=O)NCc2ccco2)cc1OC | -9% | -10% | -4 | -4 | 20% | -3%
NC(=O)c1ccc(NCC2COc3ccccc3O2)c([N+](=O)[O-])c1 (stereo not drawn) | ? | -8% | 33* | 29 | ? | 0%
CC(=O)NCCc1c[nH]c2ccccc12 | -7% | 3% | -1 | 0 | -10% | 7%
N/C(=N\c1nc2ccccc2o1)NC(=O)c1ccccc1F | -10% | -1% | 47* | 100* | -11% | 52%
COc1ccc(-c2nn(-c3ccccc3)cc2C(=O)O)cc1 | -5% | 6% | 5 | 7 | · | ·
CN(C)c1ccsc1C(=O)NNS(=O)(=O)c1ccc(Cl)cc1 | i | -13% | · | · | ? | -17%
O=c1cccccc1NN=C1CCCCC1 | i | 7% | 35* | 80* | 10%[46.1 µM] | ?
CCOC(=O)c1ccc(OS(=O)(=O)c2ccccc2)c(OC)c1 | i | -13% | 50* | + | ? | ?
COc1ccc(C(=O)Cc2ccc(OC)c(OC)c2)c(OC)c1 | -2% | -18% | 12* | 71 | -3% | -29%
Cc1cc(C)nc(NC(=O)c2cccs2)n1 | · | · | 12 | 34 | · | ·
CCCOC(=O)/C(=C\C=C\c1ccco1)NC(=O)c1ccccc1 | ? | -14% | 51* | 115* | 9% | 11%[46.1 µM]
Cc1ccc(C)c(NC(=O)CSc2nncn3c2cc2sccc23)c1 | ? | ? | · | · | 0%[46.1 µM] | ·
O=C(Nc1ccccn1)c1ccc(Br)c(S(=O)(=O)N2CCCC2)c1 | -4% | -16% | 34* | 50* | 10% | 0%
O=S(=O)(c1ccc(Br)cc1)N1CCCc2ccccc21 | -25% | -21% | 12* | -7 | -30% | ?
c1ccc(-c2cc(N3CCOCC3)nc3ccccc23)cc1 | · | · | -1 | -26 | -20% | ?
O=S(=O)(N/N=C/c1ccccc1OCc1ccc(Cl)cc1)c1ccccc1 | -19% | -27% | 23* | + | -12% | ?
COc1ccc(C(=O)c2c[nH]c(C(=O)NCc3ccco3)c2)cc1 | · | -11% | 10 | 20 | 0% | ?
CS(=O)(=O)c1ccc2c(c1)sc1nc(=O)c(/C=C3/C=CC(=O)C(O)=C3)c(N)n12 | -23% | 14% | 20* | 41* | 0% | ?
Cc1ccc(C)c(NC(=O)c2ccc3ccccc3n2)c1 | · | -1% | 30* | 39 | ? | 3%[46.1 µM]
COc1cccc([C@H]2/C(=C(\O)c3ccc(C)cc3)C(=O)C(=O)N2Cc2ccco2)c1 | · | · | · | · | · | 21%[46.1 µM]
c1ccc(CNc2ncnc3c2ncn3C2CCCCO2)cc1 (stereo not drawn) | i | -9% | 32* | 52 | 12% | 16%
CN1C(=O)C2=NC=NC2N(C)C1=O (stereo not drawn) | · | · | · | · | · | 6%
SMILES | Vaccinia mCherry | VACV Venus inh | CHX counter | Shiga inhibitor | LASV entry inh | Marburg entry inh
CCc1ccc(-c2cn(C3CCCCC3)c(=S)[nH]2)cc1 | -22% | -24% | 18* | 65 | 3% | 1%[46.1 µM]
COc1ccc(CNn2cnnc2)c(O)c1 | i | -1% | -3 | 24 | ? | ?
O=C(Nc1ccc2c(c1)OCO2)c1cnc(Cl)c(Cl)c1 | i | -6% | · | · | -1% | -21%
Cc1ccc(Cl)cc1N1CCN(C(=O)Cc2cn(C)c3ccccc23)CC1 | ? | ? | 7 | 10 | ? | ?
Cc1ccc(C)c(N2CCN(C(=O)Cc3cn(C)c4ccccc34)CC2)c1 | · | · | -3 | -18 | 21µM* | 18µM*
CCOc1cc(N(CC)CC)ccc1/C=C(/C#N)c1nc2ccccc2[nH]1 | · | · | 27* | 82* | -15% | 13µM*
Cc1ccc(-c2nc3ccccc3[nH]2)cc1NC(=O)c1ccco1 | -7% | -9% | 22* | 53 | 4% | 7%
O=C1c2ccccc2-c2nnc(-c3ccc(O)cc3)cc21 | · | · | 20* | 26 | ? | ?
NS(=O)(=O)c1ccc(CCNC(=O)c2ccc(=O)[nH]c2)cc1 | -1% | -1% | -3 | -8 | 12% | 15%[46.1 µM]
CC1(c2nnnn2Cc2ccccc2)CCC(=O)N1C1CC1 (stereo not drawn) | -12% | -4% | · | · | · | ·
CC(=O)c1ccc(NC(=O)c2noc3c2CCCCC3)cc1 | · | · | 40* | 44* | · | -3%
O=C(NNC(=O)c1ccc(-c2ccccc2)cc1)c1ccccc1 | -9% | -2% | 20* | 67* | 12% | 18%
CC(=O)c1ccc(NC(=O)/C=C/c2ccc(C)o2)cc1 | -11% | -5% | · | · | 10%[46.1 µM] | ?
CCC(=O)Nc1ccc2c(c1)ncn2C | -17% | 5% | -2 | 5 | -9%[46.1 µM] | ?
O=C(Nc1ccc2c3c(cccc13)CC2)c1ccco1 | · | -2% | 19* | 53 | ? | ?
CCCCCC(=O)N/N=C/c1ccc(N(C)C)cc1 | i | -15% | 18* | 23 | -28% | ?
CNC(=S)N/N=C/c1ccccc1Cl | -8% | -26% | 10 | -7 | 13% | 6%
CCC1(CC)NC(=O)N(CC(=O)N2CCN(S(=O)(=O)c3cccc(F)c3)CC2)C1=O | i | -11% | -4 | -6 | 9% | 0%
COc1cccc(/C=C2\SC(=S)N(CCC(=O)NCCc3ccc(O)cc3)C2=O)c1 | 11µM* | ? | 9 | 16 | ? | ?
O=C(NCCSc1ccc(Br)cc1)c1ccccc1 | -11% | -8% | 6 | 19 | 1% | ?
CCNC(=O)Nc1nc2ccccc2s1 | -11% | -9% | 44* | 60* | -14%[46.1 µM] | ?
O=C(/C=C/c1ccccc1[N+](=O)[O-])NCc1ccc(Cl)cc1 | -3% | -14% | -1 | 32 | 6% | 2%[46.1 µM]
CCCc1c(C)c2ccc(OCC(C)=O)cc2oc1=O | · | ? | 49* | 94* | 8% | 8%
CN1CCN(/N=C/c2nc(-c3cccc([N+](=O)[O-])c3)n3ccccc23)CC1 | -3% | -21% | 11 | 13 | -2% | -9%
Nc1nc2c(ncn2C2OC(CO)CC2O)c(=O)[nH]1 (stereo not drawn) | -14% | -9% | · | · | · | ·
Cc1cc(C)nc(CCNC(=O)c2cc(COc3ccc(F)cc3Cl)on2)n1 | i | -8% | 5 | 21 | 1%[46.1 µM] | -11%[46.1 µM]
COc1ccc(-n2ncc3c(NCC(C)C)ncnc32)cc1 | · | ? | 15 | 19 | ? | ?
COC(=O)C1=C(C)NC(=O)/C1=C\c1cccs1 | · | -24% | 1 | -2 | 0% | -12%
COC1=C[C@H](C(=O)NCc2ccccn2)[C@@]2(C)Cc3ccccc3[C@@H]2CC1=O | · | · | · | · | · | -29%[14.2 µM]
